Compounds with a hit are over-represented: about 10% of the library has one in this group of screens.
G9a inh: inhibitors of human histone lysine methyltransferase G9a. Q96KQ7. 350,000 tested, 8.8% active. Potency, µM (titrated, usually from 102 µM), for inactives: at the highest dose activity, negative = inhibition, most hits filed as inhibitors. G9a H3K9 monomethylation, AlphaScreen, 2 h. AID 504332; also: potency is read from the fitted curve at half-maximal effect; nearly all actives have a fitted effect of over 75% in size
Target sequence (Q96KQ7 913-1193 limits assumed): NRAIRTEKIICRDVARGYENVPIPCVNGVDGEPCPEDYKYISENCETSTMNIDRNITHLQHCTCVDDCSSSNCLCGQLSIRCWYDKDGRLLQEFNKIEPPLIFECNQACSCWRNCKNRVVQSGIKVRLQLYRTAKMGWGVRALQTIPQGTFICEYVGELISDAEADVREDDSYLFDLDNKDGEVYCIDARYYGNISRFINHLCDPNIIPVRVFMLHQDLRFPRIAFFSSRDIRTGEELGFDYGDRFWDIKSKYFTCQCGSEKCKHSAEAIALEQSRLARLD
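G9a (20 nM) preincubated 15 min RT with compounds, then 500 nM biotinylated H3K9 peptide and 20 uM SAM added; 2 h RT reaction. Monomethyl-H3K9 product detected by AlphaScreen with anti-H3K9me1 antibody, streptavidin donor and anti-rabbit IgG acceptor beads.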
CCT chaperon mod: cytosolic chaperonin activity modulation | purified chaperonin ATPase assay, HTRF ADP detection, 30 min | activity change, % (no concentration beside the values), hits read low | 360,000 tested, 0.3% active | AID 651819; in the data active = activity change below about -30%
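ATPase activity: ADP formed was measured by HTRF Transcreener (665/615 nm ratio) after 30 min at 37 deg C with 10 uM ATP. Compounds screened at one 76 uM concentration against 40 or 20 nM TRiC in Tris pH 7.4/KCl/MgCl2/DTT buffer.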
Sfp inh: inhibitors of Bacillus subtilis Sfp phosphopantetheinyl transferase | AID 1490 | 310,000 tested, 3.5% active | Q9F4F7 | Biochemical Sfp PPTase activity, qHTS | Potency, µM, without a hit: largest response in the series, negative = inhibition, hits mostly inhibitors;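 also: the enzyme is Sfp with the accession as filed and its product quenches rhodamine fluorescence; potency is read from the fitted curve at half-maximal effect; 0% = enzyme reaction without inhibitor and -100% = no enzyme wells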
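After 15 min at room temperature with compound, 15 nM Sfp received 5 uM rhodamine-CoA plus 12.5 uM BHQ-2-ybbR (50 mM Hepes pH 7.6, 10 mM MgCl2). Rate came from the fluorescence difference over 30 min, ex 525/em 598 nm.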
Mm-Cpn inhibitor: blocks the Methanococcus maripaludis chaperonin Mm-Cpn; purified Mm-Cpn ATPase, ADP Transcreener TR-FRET; Potency, µM (top dose mostly 76.9 µM), inactives show top-dose activity, negative = inhibition, actives largely listed as inhibitors; 330,000 tested, 0.031% active; also: potency is read from the fitted curve at half-maximal effect; nearly all actives have a fitted effect of over 80% in size
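Eu-cryptate anti-ADP/ADP-d2 competition gives a ratio inversely related to ADP. Enzyme at 25 nM was pre-exposed to compound for 10 min, then given 10 uM ATP for 30 min, 37°C throughout.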
VDR inhibitor: blocks the human vitamin D receptor; P11473; 400,000 tested, 0.93% active; VDR-SRC2-3 peptide fluorescence polarization, 2 h; Potency, µM, inactives show max response, negative = inhibition, most hits filed as inhibitors; also: potency is read from the fitted curve at half-maximal effect
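FP read-out; VDR + SRC2-3 coactivator peptide; 23 nl compound by pintool; 2 h RT incubation; reagents held at 4 deg C, protected from light.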
PLK1 PBD inh: blocks phosphopeptide binding to human PLK1 polo-box domain | P53350 | Potency, µM, without a hit: max response, negative = inhibition, usual class: inhibitors | AID 720504 | 360,000 tested, 2.8% active | Plk1 PBD binding of FITC phosphopeptide, fluorescence polarization; also: potency is read from the fitted curve at half-maximal effect; series mostly up to about 57 µM; nearly all actives have a fitted effect of over 65% in size
Active calls of the source: *; ? = inconclusive; . = no result given; ! = not confirmed by another sample; [ ] = another dose, or the depositor's remark. Unless noted, calls follow the shape of the dose curve; as a rule, active = well fitted curve in the direction sought with a large enough effect; inconclusive = small, poorly fitted or top-dose-only effect, or another doubt; inactive = no such curve, though single readings can be large; an effect the other way counts as inactive or inconclusive. Unless noted, % is scaled to controls: 0 for no effect and ±100 for the full control effect.

SMILES | G9a inh | CCT chaperon mod | Sfp inh | Mm-Cpn inhibitor | VDR inhibitor | PLK1 PBD inh
COc1cccc(-c2cc(C(=O)Nc3c(C)nn(Cc4ccccc4Cl)c3C)no2)c1 | -36%[59 µM] | . | . | . | -9% | .
O=c1c(-c2ccco2)[n+]([O-])c2ccccc2n1OCc1ccccc1 | 6.3µM* | 1 | ? | -1% | -29% | ?
CCCCNC(=O)C(CC)Sc1nnc(-c2ccc(F)cc2)c(-c2ccc(F)cc2)n1 (stereo not drawn) | 1%[59 µM] | . | . | . | 2% | .
Cc1ccc(CN(C)C(=O)C2CCC(=O)N(CCc3ccccc3)C2)o1 (stereo not drawn) | 9%[12.7 µM] | 1 | 35µM* | -3% | -6% | -11%
COCCSc1ccccc1C(=O)Nc1ccccc1C(C)C | 5µM* | -2 | 18µM* | 0% | -18% | -12%
CCOc1ccc2nc(SC3CC(=O)N(c4cccc(OC)c4)C3=O)sc2c1 (stereo not drawn) | 10µM* | -2 | -10% | -6% | -2% | -4%
CCN(C(=O)COC(=O)c1cc(C)n(-c2ccc(F)cc2)c1C)C1CCS(=O)(=O)C1 (stereo not drawn) | 50µM* | 0 | 4% | 1% | -10% | -1%
Clc1ccc(Nc2nc(C3CC3)cs2)cc1 | 40µM* | -2 | ? | -4% | -4% | -16%
CC1=C(\C=C/C(C)=C/C=C\C(C)=C\C(=O)O)C(C)(C)CCC1 | 10µM* | . | 9% | . | 18µM* | .
CCN(CC)c1ccc(NC(=O)C(NS(=O)(=O)c2cccs2)C(C)C)c(C)c1 (stereo not drawn) | ? | . | . | . | -11% | .
CCN(CC)CCNC(=O)c1ccc(NC(=O)c2cn(-c3ccc(F)cc3)nc2-c2cccc(OC)c2)cc1 | -17% | -1 | 50µM* | 3% | -1% | 4%
COc1ccc(NC(=O)Cn2c(=O)n(-c3ccc(OC)c(OC)c3)c(=O)c3ccccc32)cc1 | 6%[59 µM] | . | . | . | 8% | .
COc1ccccc1CNC(=O)C(C)Sc1ccc(C)cc1 (stereo not drawn) | 20% | -1 | 29% | 1% | -24% | 21µM*
O=C(CC1CS(=O)(=O)CC1CC(=O)Nc1ccc2c(c1)OCCO2)Nc1ccc2c(c1)OCCO2 (stereo not drawn) | . | -1 | 22µM* | -2% | ? | -29%
O=C(Nc1ccccc1)c1cc([N+](=O)[O-])ccc1NCc1cccnc1 | ? | 1 | ? | 2% | -18% | ?
CCOC(=O)c1ccc(NC(=O)c2oc3c(c2C)-c2nn(Cc4ccccc4Cl)cc2CC3)cc1 | -7%[59 µM] | . | . | . | 1% | .
Cc1nn(-c2ccccc2)c2c1C(c1ccccc1)C(C#N)=C(N)O2 (stereo not drawn) | ? | 0 | 8% | -1% | -14% | 27µM*
CCc1nnc(SC(CC)C(=O)NCCOC)c2cc3occc3n12 (stereo not drawn) | -33%[59 µM] | . | . | . | 2% | .
COC(=O)C(CC(=O)c1ccc(C)cc1)n1nc(C)cc1C (stereo not drawn) | 79µM* | 1 | -1% | 1% | -14% | -5%
COc1ccc(-c2cc(C(F)(F)F)n3nc(C(=O)NCC45CC6CC(CC(C6)C4)C5)cc3n2)cc1 | 0%[59 µM] | . | . | . | 1% | .
Cc1ccc(-n2c(Cn3nc(C(F)(F)F)cc3C)n[nH]c2=S)cc1 | ? | 0 | ? | 1% | -23% | -11%
COC(=O)c1ccccc1O | 28%[59 µM] | . | 12% | . | 6% | .
CCCCNC(=O)C1CCN(Cc2ccc(OCc3ccccc3)c(OC)c2)CC1 | 14µM* | 0 | -8% | 2% | -2% | -5%
O=C1CC(Sc2nnnn2C2CCCCC2)C(=O)N1c1ccccc1 (stereo not drawn) | 10µM* | -2 | ? | 1% | 5% | -26%
COC(=O)c1ccc(-n2c(/C=C\c3cccc(Br)c3)nc3ccccc3c2=O)cc1 | 9%[59 µM] | . | . | . | 1% | .
COc1ccccc1N1C(=O)C2C(c3ccc(F)cc3)NN(C(=O)c3ccc(C)cc3)C2C1=O (stereo not drawn) | -36% | -2 | -3% | -3% | 10% | -8%

High-throughput results from PubChem BioAssay.
